GLP-1R inv ag: inverse agonists of human GLP-1 receptor. P43220. HEK293 GLP-1R CRE-luciferase, luminescence, 24 h; GLP-1R form is constitutively active. Potency, µM (titrated, usually from 38.3 µM), for inactives: at the highest dose activity change, negative = inhibition, most hits filed as inhibitors. 410,000 tested, 1.6% active. AID 624417; also: % is scaled to controls: 0 for no effect and ±100 for the full control effect; nearly all actives have a fitted effect of over 55% in size
Target sequence (P43220 whole entry, looked up): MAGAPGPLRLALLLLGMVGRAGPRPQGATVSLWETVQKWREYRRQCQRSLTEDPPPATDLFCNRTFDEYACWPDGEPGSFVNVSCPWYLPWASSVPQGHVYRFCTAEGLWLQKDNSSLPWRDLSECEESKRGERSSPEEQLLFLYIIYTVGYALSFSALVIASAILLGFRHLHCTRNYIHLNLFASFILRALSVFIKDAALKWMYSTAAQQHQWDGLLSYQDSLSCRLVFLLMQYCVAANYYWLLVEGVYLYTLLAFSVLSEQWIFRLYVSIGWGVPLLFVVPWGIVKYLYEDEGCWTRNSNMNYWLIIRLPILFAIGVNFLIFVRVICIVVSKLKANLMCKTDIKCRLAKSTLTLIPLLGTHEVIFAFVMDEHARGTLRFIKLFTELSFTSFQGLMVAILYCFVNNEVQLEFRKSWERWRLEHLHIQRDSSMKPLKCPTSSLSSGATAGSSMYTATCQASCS
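GLP-1R inverse agonism mode: basal reporter luminescence in engineered HEK293 cells measured after one day of compound exposure at 37 deg C, with a 12 min room-temperature detection step.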
HepG2 tox-1: HepG2 cytotoxicity, counter-screen for TGF-b inhibitors; HepG2 CAGA-GFP viability, ATP luminescence, 18 h; Potency, µM (top dose mostly 46.1 µM), inactives show at the top dose activity change, negative = cytotoxicity, actives largely listed as cytotoxic; 410,000 tested, 0.76% active
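CellTiter-Glo luminescence gave cytotoxicity after 18 hours at 37 degrees C. The cells were HepG2 CAGA-GFP in 1% FBS DMEM, stimulated with 500 pg/mL TGF-beta after compound addition. %Activity was normalised to no-cell wells (complete cell-killing) and DMSO (no toxicity), and curves were fitted and classified.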
TGFb inhibitor: blocks TGF-b signaling; 410,000 tested, 1.2% active; Potency, µM (highest dose often 46.1 µM), without a hit: at the highest dose activity, negative = inhibition, usual class: inhibitors; HepG2 CAGA-GFP TGF-b/SMAD3 reporter, GFP fluorescence, 18 h; TGF-beta stimulated, 500 pg/mL final; also: % is scaled to controls: 0 for no effect and ±100 for the full control effect; nearly all actives have a fitted effect of over 65% in size
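Smad-responsive CAGA-GFP expression was quantified in HEPG2 cells exposed to compounds and 500 pg/mL final TGF-beta for 18 h at 37 degrees C; unstimulated wells defined full inhibition.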
ATXN2 expr inh: ATXN2 expression inhibition | HEK-293 ATXN2-luciferase reporter, luminescence, 24 h | 360,000 tested, 0.72% active | AID 1745845 | Potency, µM (series often up to 57 µM), without a hit: at the highest dose activity change, negative = inhibition, actives largely listed as inhibitors; also: % is scaled to controls: 0 for no effect and ±100 for the full control effect; nearly all actives have a fitted effect of over 55% in size
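ATXN2-luciferase reporter cells (luciferase flanked by upstream and downstream ATXN2 gene portions) were treated 24 h at 37 °C with compounds at up to 57 uM. SteadyGlo luminescence gave expression; GF-AFC fluorescence gave viability.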
GLP-1R agonist: agonists of human GLP-1 receptor; P43220; HEK293 GLP-1R CRE-luciferase, luminescence, 4-6 h; cells express a hypersensitive GLP-1R form; Potency, µM (series often up to 45.6 µM), without a hit: at the highest dose activation, hits mostly activators; 380,000 tested, 0.007% active; AID 624172; also: % of control where 0% means no effect
S2 tox: reduces viability in counter-screen for ATXN expression inhibitors; S2 cells (HEK-293 line with an ATXN2-luciferase reporter) viability, CellTiter-Fluor protease fluorescence, 24 h; Potency, µM (titrated, usually from 56.7 µM), usual class: cytotoxic; 400,000 tested, 0.49% active; also: nearly all actives have a fitted effect of over 40% in size
TGFb CAGA inh: confirmation of TGF-b signaling inhibitors in HepG2 reporter cells; shares compounds with TGFb inhibitor; AID 720534; HepG2 CAGA-GFP TGF-b reporter, GFP fluorescence, 18 h; cells stimulated with TGF-beta, 500 pg/mL; Potency, µM (series often up to 46.1 µM), without a hit: at the highest dose activity, negative = inhibition, usual class: inhibitors; 1,600 tested, 63% active; also: % is scaled to controls: 0 for no effect and ±100 for the full control effect; nearly all actives have a fitted effect of over 65% in size
HepG2 tox-2: toxic to HepG2 cells in TGF-b counterscreen; shares compounds with TGFb inhibitor; HepG2 CAGA-GFP viability, ATP luminescence, 18 h; cells stimulated with TGF-beta, 500 pg/mL; Potency, µM (doses to about 46.1 µM), without a hit: top-dose activity, negative = cytotoxicity, actives largely listed as inhibitors; 1,600 tested, 27% active; AID 720535; also: % is scaled to controls: 0 for no effect and ±100 for the full control effect; nearly all actives have a fitted effect of over 70% in size
CCL64 TGFb inh: blocks TGF-b signaling in CCL64 reporter cells; CCL64 CAGA-GFP reporter, TGF-b stimulated, GFP fluorescence, 18 h; 1,600 tested, 41% active; Potency, µM (highest dose often 46.1 µM), for the others: at the top dose activity, negative = inhibition, actives largely listed as inhibitors; AID 720536; shares compounds with TGFb inhibitor; also: nearly all actives have a fitted effect of over 65% in size
TGFb COP inh: TGF-b inhibition validated with COP promoter; HepG2 COP-GFP TGF-b reporter, GFP fluorescence, 18 h; cells stimulated by added recombinant TGF-beta; Potency, µM (doses to about 46.1 µM), without a hit: at the highest dose activity, negative = inhibition, usual class: inhibitors; shares compounds with TGFb inhibitor; 1,600 tested, 3% active; also: nearly all actives have a fitted effect of over 70% in size
* = called active by the depositor; i = inactive; ? = inconclusive; · = not tested or not shown. In the library only some 3.7% were active in any assay of this set; here they are far more common. Calls follow the shape of the dose curve; as a rule, active = well fitted curve in the direction sought with a large enough effect; inconclusive = small, poorly fitted or top-dose-only effect, or another doubt; inactive = no such curve, though single readings can be large; an effect the other way counts as inactive or inconclusive. Potency is read from the fitted curve at half-maximal effect.

SMILES | GLP-1R inv ag | HepG2 tox-1 | TGFb inhibitor | ATXN2 expr inh | GLP-1R agonist | S2 tox | TGFb CAGA inh | HepG2 tox-2 | CCL64 TGFb inh | TGFb COP inh
O=C(NCc1ccccc1)C1=C[C@H](c2ccc(C(F)(F)F)cc2)C[C@H](OCc2ccc(CO)cc2)O1 | ? | -28% | ? | -15% | 3% | ? | ? | -14% | ? | 8%
COc1cc(OC)c2c(-c3cccc(-c4ccc(NC(C)=O)cc4)c3)cc(=O)oc2c1 | ? | -13% | 4.5µM* | 9% | 3% | ? | 1.6µM* | -14% | 2.1µM* | 13%
COc1ccc2[nH]c(=O)c(CN(CCCN(C)C)C(=O)Nc3ccccc3)cc2c1 | ? | 0% | 15% | -4% | -8% | i | · | · | · | ·
CC(=O)Nc1ccc(S(=O)(=O)N2CCN(Cc3nc4sc(C)c(C)c4c(=O)[nH]3)CC2)cc1 | -3% | -7% | ? | -12% | 0% | i | -6% | -11% | 16% | -15%
CC(=O)NCCNC(=O)c1ccc2c(=O)n(CCc3ccccc3)c(=O)[nH]c2c1 | 1% | 2% | -1% | 11% | 0% | i | · | · | · | ·
Cc1ccc(SCCNC(=O)c2ccc(C)c(S(=O)(=O)Nc3cccc(C)c3)c2)cc1 | 21% | -2% | 13µM* | ? | 2% | ? | ? | ? | ? | 52%
C=CCNc1ncnc2c1ncn2C1OC(CO)C(O)C1O (stereo not drawn) | 25% | 7.9µM* | 10µM* | -7% | 20% | i | 10µM* | ? | -18% | 28%
Nc1cnccn1 | · | 0% | -17% | · | · | · | · | · | · | ·
Cc1ccc(S(=O)(=O)NC2CC(C)(C)NC(C)(C)C2)c(C)c1C | ? | -12% | 20% | -26% | 0% | i | · | · | · | ·
Cc1ccc(NC(=O)c2c(C)oc3nc(C)nc(N4CCCC4)c23)c(C)c1 | -9% | -22% | -15% | · | · | · | · | · | · | ·
COc1ccc(CNC(=O)c2nc(S(=O)(=O)Cc3ccccc3)ncc2Cl)cc1 | ? | 13µM* | 6.3µM* | · | -13% | 18µM* | 3.7µM* | 16µM* | 2.3µM* | ?
O=C(NNc1ccc(Cl)cc1)c1c(F)cccc1Cl | ? | 8% | 2% | -13% | 0% | i | · | · | · | ·
COc1cccc(CN2CCC2(C)C(=O)Nc2cccc3cccnc23)c1F (stereo not drawn) | ? | -44% | 10µM* | ? | 29% | ? | ? | -12% | ? | 15%
N=c1n(CCN2CCCCC2)c2ccccc2n1CC(=O)c1cccs1 | 5.6µM* | -50% | ? | ? | 2% | i | 41% | ? | 23µM* | 50%
O=C(Cc1cccs1)Nc1nc2c(ccc3ccccc32)s1 | -15% | -26% | 14µM* | -1% | 0% | i | 16µM* | -19% | ? | -3%
CSc1ccc(C(=O)N2CCc3c(cnc(C)c3CNC(=O)c3cncs3)C2)cc1 | · | · | · | · | · | i | · | · | · | ·
Cc1cscc1-c1ccc(C(=O)Nc2c(C)cccc2C)o1 | ? | -25% | 14µM* | -28% | 1% | ? | 12µM* | -13% | -29% | 17%
